Source: PubChem BioAssay
Values joined by “and” are separate entries in the source; they are usually repeats but may differ in a detail not shown here. Identical values can stand only once. Active and inactive are the calls of the source.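 The calls were made as follows, unless noted: active = mean z-score across replicates of 1.96 or higher in either the MELAS or the Rieske mutant cell line; inactive = the rest.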

How the values were obtained:
[1] = stimulators of nuclear beta-catenin in C2C12, primary screen, imaging, WNT3A-conditioned medium, mouse C2C12, NPC library (AID 1117326; in the data active = nuclear beta-catenin stimulation mostly above about 4.2%, no sharp cut-off; inactive = mostly below about 10%); conditions: stronger effect = higher value
[2] = stimulators of insulin release from INS-1E, primary screen, cell-based, 5 mM glucose, NPC library (AID 1117329;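 active = compound raises insulin release from rat beta cells at 5 mM glucose, no numeric limit stated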); conditions: rat INS-1E insulin secretion, at 10 µM, stronger effect = higher value
[3] = growth inhibition of GSK3B-pretreated HCT116 cells – cell-based, CellTiter-Glo, 0.2 to 20 µM (AID 1117336;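 active = compounds lowering colon cancer cell viability after pretreatment blocking the GSK3B kinase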); conditions: HCT116 viability after GSK3B inhibitor, at 20 µM, stronger effect = higher value
[4] = inhibition of endothelial tube formation, primary screen, imaging, VEGF stimulated, CD31 staining, tube area, NPC library (AID 1117340;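 active = compound that reduces growth-factor-driven endothelial tube area in a mixed cell culture, no cutoff stated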); conditions: VEGF-stimulated ADSC/ECFC co-culture, at 10 µM, stronger effect = higher value
[5] = glucagon-like peptide 1 release enhancers, primary assay, NCI-H716 cell line, NPC library (AID 1117341;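 active = compound raises GLP1 secretion from the human gut endocrine cells, with no numeric limit stated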); conditions: NCI-H716 cells, at 10 µM, stronger effect = higher value
[6] = HCT116 colon cancer cell growth inhibition, primary screen, CellTiter-Glo luminescence, NPC library (AID 1117342;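 active = compounds that lower survival of HCT116 colon cancer cells in the luminescence readout, no numeric limit stated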); conditions: at 20 µM (top of the series)
[7] = CellTiter-Glo luminescent readout of SW480 viability loss, NPC library primary (AID 1117343;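 active = compounds that lower viability of the colon cancer cells in the luminescence readout, with no numeric limit stated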); conditions: CellTiter-Glo luminescence; at 20 µM (top of the series) unless noted
[8] = decreased DLD-1 cellular survival, CellTiter-Glo luminescent readout, NPC compound collection, primary HTS (AID 1117346;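 active = compounds that lower survival of DLD-1 colon cancer cells in the luminescence readout, no cutoff given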); conditions: DLD-1 viability, CellTiter-Glo luminescence; at 20 µM (top of the series)
[9] = differential killing of epithelial or mesenchymal cells, primary screen, imaging, PC-3E GFP, TEM4-18 mCherry, co-culture (AID 1345086;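 active = compounds killing one labelled cell type while sparing the other, by normalised counts and ratio limits, not self-fluorescent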;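 as to all read-outs here: cells exposed to compound for 72 h before imaging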;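 as to red/green cell ratio (normalised): normalised mesenchymal count divided by normalised epithelial count so high means epithelial killing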); conditions: imaging cell counts, at 1 µM; for red/green cell ratio (normalised): actives lie on both sides, counts scaled to control wells, 1 = unselective
[10] = sensitizers of A549 cells to miR-34 induction, primary screen, imaging, A549 dox-inducible miR-34, nuclei and caspase counts (AID 1347080;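 active = compounds whose cell count with miR-34 switched on is under 0.7 times the count with it off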); conditions: A549 miR-34 inducible, Hoechst nuclei count, 48 h
[11] = survival rescue of mitochondrial mutant cells in low glucose, primary screen, MELAS cybrids, Rieske KO mouse fibroblasts, CellTiter-Glo (AID 1508586);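 also: z relative to plate mean and SD of compound and empty wells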
[12] = molecular target: NAD(+) hydrolase SARM1 (Homo sapiens) (UniProt Q6SZW1); test: SARM1 TIR NADase inhibitors, cell lysate, NAD-Glo luminescence (AID 1508614;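 active = compound whose remaining NAD level is above about 45 nM, limit read from the data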;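 also: higher remaining NAD means stronger inhibition of SARM1 NADase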); conditions: SAM-TIR HEK293T lysate NADase, at 1 µM, stronger effect = higher value
[13] = hESC survival regulators, cell-based (AID 493140; call rule not given here;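 also: cells exposed to compounds for four days before counting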); conditions: human embryonic stem cell survival screen; stronger effect = higher value
[14] = liver-stage malaria parasite growth inhibition, primary screen, cell-based, HepG2, luciferase luminescence, HepG2 viability (AID 624349; in the data active = parasite load remaining mostly below about 12%, no sharp cut-off; inactive = mostly above about 10%;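 also: 100% = mean of DMSO negative control wells on the same plate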); conditions: P. berghei liver stage in HepG2, luciferase luminescence, concentration not given here; parasite load remaining: stronger effect = lower value; viability: measured here: HepG2 viability without parasites
[15] = LFS_MB_P medulloblastoma growth inhibition, cell-based, chromothripsis tumors, cisplatin or BGB combos (AID 1671449; in the data active = inhibition above about 80%;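 also: cells exposed for 96 hours; 0% = vehicle DMSO and 100% = killing by high DMSO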); conditions: LFS_MB_P medulloblastoma cells
[16] = HDN33 neuroblastoma growth inhibition, cell-based, chromothripsis tumors, cisplatin or BGB combos (AID 1671450; in the data active = inhibition above about 80%;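 also: cells exposed to compound for four days; 0% = vehicle DMSO and 100% = cell killing by high DMSO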); conditions: HDN33 neuroblastoma cells, stronger effect = higher value
[17] = ICB984 medulloblastoma cell growth inhibition, synergistic combos for chromothripsis tumors, cisplatin or BGB combos (AID 1671451; call rule not given here;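 also: cells exposed for 96 hours before readout; 0% = vehicle DMSO and 100% = killing by high DMSO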); conditions: ICB984 medulloblastoma cells, drug combinations, stronger effect = higher value
[18] = HTB85 osteosarcoma cell growth inhibition, synergistic combos for chromothripsis tumors, BGB or cisplatin IC20 combos (AID 1671453; in the data active = inhibition above about 80%;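 also: cells exposed for 96 hours before readout; 0% = vehicle DMSO and 100% = high DMSO killing control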); conditions: HTB85 osteosarcoma cells, drug combinations, stronger effect = higher value
[19] = MDA-MB-436 breast carcinoma cell growth inhibition, synergistic combos for chromothripsis tumors, BGB or cisplatin combos (AID 1671458; call rule not given here;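 also: cells exposed for 96 hours; 0% = vehicle DMSO and 100% = killing by high DMSO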); conditions: MDA-MB-436 breast carcinoma growth inhibition, drug combinations, stronger effect = higher value
[20] = measured here: epithelial PC-3E GFP cell survival
[21] = measured here: mesenchymal TEM4-18 mCherry cell survival
[22] = stronger effect = lower value, cell number ratio, induced over uninduced
[23] = measured here: relative caspase fold change +Dox/-Dox
[24] = measured here: total cells with miR-34 induction, stronger effect = lower value
[25] = measured here: total cells without miR-34 induction
[26] = MELAS cybrid survival, CellTiter-Glo 48 h, stronger effect = higher value
[27] = Rieske KO mouse fibroblast survival, CellTiter-Glo 72 h

NAD(+) hydrolase SARM1 (Homo sapiens), sequence (Q6SZW1 whole entry, looked up): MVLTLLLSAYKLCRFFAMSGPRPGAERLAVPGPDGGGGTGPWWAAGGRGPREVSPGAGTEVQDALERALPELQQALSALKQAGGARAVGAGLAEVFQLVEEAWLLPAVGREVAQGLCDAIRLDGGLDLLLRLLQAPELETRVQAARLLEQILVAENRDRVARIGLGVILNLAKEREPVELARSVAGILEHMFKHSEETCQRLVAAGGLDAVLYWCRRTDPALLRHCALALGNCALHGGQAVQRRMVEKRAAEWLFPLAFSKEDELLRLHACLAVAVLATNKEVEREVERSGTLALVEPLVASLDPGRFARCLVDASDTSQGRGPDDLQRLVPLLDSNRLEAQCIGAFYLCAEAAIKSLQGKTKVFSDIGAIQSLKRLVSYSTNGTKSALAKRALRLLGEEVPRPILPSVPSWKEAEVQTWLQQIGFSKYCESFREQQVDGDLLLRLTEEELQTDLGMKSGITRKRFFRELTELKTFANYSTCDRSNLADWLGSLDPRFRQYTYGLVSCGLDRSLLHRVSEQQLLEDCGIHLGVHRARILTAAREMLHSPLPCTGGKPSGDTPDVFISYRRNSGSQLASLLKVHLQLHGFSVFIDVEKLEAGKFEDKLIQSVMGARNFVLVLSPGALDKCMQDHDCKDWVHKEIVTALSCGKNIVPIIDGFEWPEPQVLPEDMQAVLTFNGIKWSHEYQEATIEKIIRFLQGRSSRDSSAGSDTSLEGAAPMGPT

Compound: CC(=O)NCCCS(=O)(=O)O
- nuclear beta-catenin stimulation ([1]; at 10 µM): -1.9% (inactive)
- nuclear beta-catenin stimulation ([1]; stimulation, at 2 µM): -0.8%
- insulin secretion stimulation [2]: -0.1% (inactive)
- viability decrease [3]: -7.6% (inactive)
- tube area decrease [4]: 3.7% (inactive)
- GLP1 secretion stimulation [5]: -1.3% (inactive)
- inhibition of viability [6]: 1.8% (inactive)
- viability decrease (inhibition) [7]: 4.2% (inactive)
- viability decrease (inhibition) [8]: -2% (inactive)
- red/green cell ratio (normalised) [9]: 0.97 (inactive)
- normalised cell number [9, 20]: 1
- normalised cell number [9, 21]: 0.97
- fold change [10, 22]: 0.904 (inactive)
- fold change [10, 23]: 0.789
- cell count [10, 24]: 8720
- cell count [10, 25]: 9650
- z-score [11, 26]: -0.172 (inactive)
- z-score [11, 27]: 0.0861
- remaining NAD [12]: 10 nM (inactive)

Compound: Nc1cc(C(Cl)=C(Cl)Cl)c(S(N)(=O)=O)cc1S(N)(=O)=O
- survival [13]: 8.08 (inactive)
- parasite load remaining [14]: 69.8% (inactive) and 78.4% (inactive) and 58% (inactive)
- viability [14]: 125% and 85.5% and 102%
- nuclear beta-catenin stimulation ([1]; at 10 µM): 3.8% (inactive)
- nuclear beta-catenin stimulation ([1]; stimulation, at 2 µM): 4.2%
- insulin secretion stimulation [2]: 1.4% (inactive)
- viability decrease [3]: 19% (inactive)
- tube area decrease [4]: 7% (inactive)
- GLP1 secretion stimulation [5]: 12.7% (inactive)
- inhibition of viability [6]: -3.03% (inactive)
- viability decrease (inhibition) [7]: -22% (inactive)
- viability decrease (inhibition) [8]: 4.8% (inactive)
- red/green cell ratio (normalised) [9]: 0.84 (inactive)
- normalised cell number [9, 20]: 1.14
- normalised cell number [9, 21]: 0.96
- fold change [10, 22]: 0.893 (inactive) and 0.936 (inactive) and 0.859 (inactive)
- fold change [10, 23]: 1.43 and 0.803 and 4.71
- cell count [10, 24]: 8790 and 9570 and 11100
- cell count [10, 25]: 9850 and 10200 and 12900
- z-score [11, 26]: -0.253 (inactive) and -0.139 (inactive)
- z-score [11, 27]: 0.393 and 0.0455
- remaining NAD [12]: 10 nM (inactive)

Compound: N=C(N=C(N)N)N1CCOCC1
- survival [13]: 19.5 (inactive)
- parasite load remaining [14]: 19.9% (inactive) and 108% (inactive) and 72.1% (inactive)
- viability [14]: 51% and 98% and 255%
- nuclear beta-catenin stimulation ([1]; at 10 µM): 1.2% (inactive)
- nuclear beta-catenin stimulation ([1]; stimulation, at 2 µM): 1.4%
- insulin secretion stimulation [2]: -2.5% (inactive)
- viability decrease [3]: -5.75% (inactive)
- tube area decrease [4]: 4.5% (inactive)
- GLP1 secretion stimulation [5]: 1.9% (inactive)
- inhibition of viability [6]: 14.6% (inactive)
- viability decrease (inhibition) [7]: 34.4% (inactive)
- viability decrease (inhibition) [8]: 4.15% (inactive)
- red/green cell ratio (normalised) [9]: 0.95 (inactive)
- normalised cell number [9, 20]: 0.9
- normalised cell number [9, 21]: 0.86
- z-score [11, 26]: -0.354 (inactive) and -0.415 (inactive) and 0.363 (inactive)
- z-score [11, 27]: 0.794 and 0.165 and 0.626
- remaining NAD [12]: 10 nM (inactive)
- inhibition ([15]; at 0.5 µM, stronger effect = higher value): 0.66% (inactive)
- inhibition ([15]; measured here: combination with BGB IC20, at 0.005 µM): 31.7%
- inhibition ([15]; measured here: combination with BGB IC40, at 0.005 µM): -13.4%
- inhibition ([15]; measured here: combination with BGB IC40, at 0.05 µM): -9.47%
- inhibition ([15]; measured here: combination with cisplatin, at 0.5 µM, stronger effect = higher value): 66.2%
- inhibition ([15]; measured here: combination with cisplatin, at 5 µM, stronger effect = higher value): -1.14%
- inhibition ([16]; BGB combo, at 5 µM): 12.3%
- inhibition ([16]; at 0.5 µM): -2.43% (inactive)
- inhibition ([16]; cisplatin combo, at 5 µM): 9.3%
- inhibition ([16]; measured here: with BGB IC20 combination, at 0.5 µM): -2.61%
- inhibition ([16]; measured here: with cisplatin IC20 combination, at 0.5 µM): -1.22%
- inhibition ([16]; single agent, at 5 µM): 6.99%
- inhibition ([17]; BGB IC20 combo, at 0.005 µM): 3.73%
- inhibition ([17]; BGB IC40 combo, at 0.005 µM): -7.45%
- inhibition ([17]; BGB IC40 combo, at 0.05 µM): -3.82%
- inhibition ([17]; at 0.5 µM): -14.1% (inactive)
- inhibition ([17]; cisplatin combo, at 0.05 µM): -6.72%
- inhibition ([17]; cisplatin combo, at 0.5 µM): -17.9%
- inhibition ([17]; cisplatin combo, at 5 µM): -29%
- inhibition ([17]; measured here: 5 uM single agent, at 5 µM): -1.94%
- inhibition ([18]; at 0.5 µM): -5.39% (inactive)
- inhibition ([18]; measured here: with BGB IC20, at 0.5 µM): 1.31%
- inhibition ([18]; measured here: with BGB IC20, at 5 µM): -31%
- inhibition ([18]; measured here: with cisplatin IC20, at 0.5 µM): -27.9%
- inhibition ([18]; measured here: with cisplatin IC20, at 5 µM): -17.8%
- inhibition ([18]; single agent, at 5 µM): -7.35%
- inhibition ([19]; at 0.5 µM): -3.31% (inactive)
- inhibition ([19]; measured here: BGB combination, at 0.5 µM): -4.36%
- inhibition ([19]; measured here: BGB combination, at 5 µM): -6.45%
- inhibition ([19]; measured here: cisplatin combination, at 0.5 µM): -3.15%
- inhibition ([19]; measured here: cisplatin combination, at 5 µM): -8.98%
